Experimental data: PubChem BioAssay (NCI)
The panel holds about 83,000 compounds, 20% with a hit somewhere; the sample as a whole holds those more often.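 Negative percent growth values reflect cell death: -40 means 40% of the cells present at the start died, and -100 means all died.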 A number with no mark means an inactive call. Active and inactive are the calls of the source.

tested on: MDA-MB-468 breast; experiment: NCI-60 one-dose screen, 48 h (100 = growth as untreated, 0 = no growth, -100 = all killed); settings: 10 µM unless noted
Protocol: Growth inhibition of the MDA-MB-468 human Breast tumor cell line is measured as a screen for anti-cancer activity. Cells are grown in 96 well plates and exposed to the test compound for 48 hours. Compounds are tested at a single concentration, which is 10^-5 M for most compounds. The reported endpoint is percent growth (GI% or GIPRCNT), where numbers from 0 - 100% represent growth inhibition, and numbers from -100% - 0 represent cell death. For example, a value of 40 represents 60% growth inhibition. A value of 0 means no net growth occurred over the course of the experiment. A value of -40 indicates 40% of cells at the beginning of the experiment died by the end of the experiment. A value of -100 means all cells are dead at the end of the experiment.
NCI-60 Human Tumor Cell Lines Screen was performed using the standard one-dose NCI protocol, which is described in more detail at https://dtp.cancer.gov/discovery_development/nci-60/default.htm.
Compounds with GIPRCNT values below 10 were considered active. Activity score was based on GIPRCNT using the following formula: […]
Score is 0 for GIPRCNT values of 100 or above, 50 for GIPRCNT values of 0, and 100 for GIPRCNT values of -100.

Row | SMILES | growth
1 | O=C(c1ccc(OCCN2CCOCC2)cc1)C1[C@H](c2ccc(Cl)cc2)[C@@H](c2ccccc2)NC12C(=O)Nc1ccc(Br)cc12 (stereo not given in full) | -8.11% (active)
2 | Clc1cccc(-c2ccc(OCCCN3CCN(c4ccncc4)CC3)cc2)c1 | -62.3% (active)
3 | CCCCCCCCc1ccc(C(=O)Nc2cccc(P(=O)(O)O)c2)cc1 | 88.7%
4 | CC(=O)Nc1ccc(-n2cnc3cc(-c4ccc(O)cc4)ccc32)cc1C(F)(F)F | 8.18% (active)
5 | CC1=C(C(=O)c2ccccc2)C(c2ccc(-n3cncn3)cc2)n2c(nc3ccccc32)N1 (stereo not given) | 95.6%
6 | Cc1cc2nc3c4ccccc4n(CCCN(C)C)c3nc2cc1C | -56.9% (active)
7 | Cn1cc(-c2nnc(N)nc2-c2c[nH]c3ccccc23)c2cccnc21 | 33.4%
8 | Cn1cc(-c2cc(N)n3nc(-c4cn(C)c5ccccc45)cc3n2)c2cc(Br)ccc21 | -24.9% (active)
9 | CC1(C)CC[C@]2(C(=O)Nc3ccccc3)CC[C@]3(C)C(=CCC4[C@@]5(C)C[C@@H](O)[C@H](O)[C@@](C)(CO)C5CC[C@]43C)C2C1 (stereo not given in full) | 22.2%
10 | C/C(=N\N=C\c1cc([N+](=O)[O-])ccc1Cl)c1ccc2c(c1)Nc1ccccc1S2 | 34.1%
11 | Clc1cccc(N/N=C/c2c[nH]c3ccc(Br)cc23)n1 | -10.3% (active)
12 | CN1C(=O)/C(=C/c2ccc(C(=O)Nc3ncc(Cc4ccc(Cl)cc4Cl)s3)cc2)SC1=S | -9.37% (active)
13 | COc1ccc(C(=O)/C=C/c2ccc3ccccc3c2)cc1S(N)(=O)=O | -67% (active)
14 | COc1ccc(/C=C/c2nc3ccccc3c(=O)n2CC(=O)Nc2ccc(Cl)cc2)cc1 | 98%
15 | COc1cc(C2CC(c3cc(OC)c(OC)c(OC)c3)=Nc3c(N)nc(N)nc3N2)ccc1Oc1nc(NCCO)nc(N2CCOCC2)n1 (stereo not given) | 81.2%
16 | O=C(CCN1C(=O)/C(=C/c2ccc(F)cc2)SC1=S)N1CCOCC1 | -11.2% (active)
17 | COc1ccc(C2CC(c3ccc(S(=O)(=O)NCCNc4nc(Nc5ccc(F)cc5)nc(N(C)C)n4)cc3)=Nc3c(N)nc(N)nc3N2)cc1 (stereo not given) | 8.63% (active)
18 | COc1cc2c(c(OC)c1OC)C(=O)CC(c1cccc(NC(=O)c3cc(NC(=O)[C@H](CO)NC(=O)OC(C)(C)C)ccc3Cl)c1)O2 (stereo not given in full) | 19.8%
19 | CC(C)CSc1nc(NCCc2c[nH]c3ccccc23)c(C#N)c(-c2ccccc2)n1 | 20.8%
20 | Cc1ccc([C@H]2C(C(=O)c3ccc(Cl)cc3)C3(N[C@@H]2c2ccccc2)C(=O)Nc2ccc(Br)cc23)cc1 (stereo not given in full) | 59.5%

Row | SMILES | growth
21 | O=C(Cn1nc(-c2ccccc2)ccc1=O)N/N=C/c1ccc(N2CCOCC2)cc1 | 104%
22 | N/N=C(\N)c1c(N)nc(=S)[nH]c1-c1ccc(Cl)cc1Cl | 110%
23 | CC(=O)Nc1ccc(-n2cnc3ccc(-c4ccc(O)cc4)cc32)cc1 | 22%
24 | O=c1onc(-c2cc3ccccc3nc2Cl)n1-c1cccc2ccccc12 | -25.2% (active)
25 | COc1cc2oc(-c3cccc(C(=O)Nc4cccc([N+](=O)[O-])c4)c3)cc(=O)c2c(OC)c1OC | 33%
26 | COc1cc2oc(-c3cccc(NC(=O)[C@H](CC(N)=O)NC(=O)OC(C)(C)C)c3)cc(=O)c2c(OC)c1OC | 82.7%
27 | C#CCOc1cc(N(CC)CC)ccc1C(C(=O)NC(C)(C)C)N(C(=O)C1CCc2cc(F)ccc2O1)c1cc(C)cc(C)c1 (stereo not given) | 24.3%
28 | O=c1c2ccccc2nc(-c2ccccc2)n1/N=C/c1ccc2ccccc2c1 | 67.2%
29 | COc1ccc2c(c1)c(-c1cc(N)n3nc(-c4cn(C)c5ccccc45)cc3n1)cn2C | -34.6% (active)
30 | CCCSc1nc(Nc2ccc(S(N)(=O)=O)cc2)c(C#N)c(-c2cc(OC)c(OC)c(OC)c2)n1 | 30.5%
31 | C=CC(=O)Nc1ccc(C)c(Oc2ccc(Cl)cc2)c1 | 10.2%
32 | C=C1CC[C@@H]2[C@]3(C)COC(c4cn(-c5ccccc5)nc4-c4cccc([N+](=O)[O-])c4)O[C@@H]3CC[C@@]2(C)[C@@H]1C/C=C1/C(=O)OC[C@H]1O (stereo not given in full) | -69.7% (active)
33 | CCCSc1nc(NCCc2c[nH]c3ccccc23)c(C#N)c(-c2ccc(F)cc2)n1 | 44.4%
34 | COc1ccc(-c2nnc3ccc(N/N=C/c4ccc(C)cc4)nn23)cc1 | 89.4%
35 | CC(=O)OC[C@@]1(C)C2CC[C@]3(C)C(CC=C4C5CC(C)(C)CC[C@]5(C(=O)Nc5ccc(F)cc5)CC[C@]43C)[C@@]2(C)C[C@@H](OC(C)=O)[C@@H]1OC(C)=O (stereo not given in full) | 5.58% (active)
36 | COc1cc2c(c(OC)c1OC)C(=O)CC(c1cccc(NC(=O)c3cccc([N+](=O)[O-])c3)c1)O2 (stereo not given) | 8.62% (active)
37 | N#Cc1c(-c2cccc(O)c2O)cc(-c2ccc3ccccc3c2)[nH]c1=O | 58.6%
38 | COc1ccc(C(=O)/C=C/c2ccccc2Br)cc1S(N)(=O)=O | -60.3% (active)
39 | Cc1ccc(-c2nnc3ccc(N/N=C/c4ccccc4)nn23)cc1 | 91.4%
40 | O=C(NN1C(=O)/C(=C/C=C/c2ccc([N+](=O)[O-])o2)SC1=S)c1ccccc1O | -75.4% (active)
